Bioassay records as filed in PubChem BioAssay.
Hits are enriched below; roughly 32% of the tested compounds scored in any of these assays.
CYP2C9 act: increases human cytochrome P450 2C9 activity; AID 1024; recombinant CYP2C9, luciferin-H conversion, luminescence; active compounds read high; factor 1 = untreated enzyme, 0 = blocked; 1.4% of 96,000 active; activation factor at 5 µM; P11712;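 active = activation factor of 2 or more for CYP2C9 at a 5 µM dose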;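 note: 0 = sulfaphenazole-blocked wells and 1 = vehicle-only wells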
PostGolgi yeast: growth inhibition of a yeast mutant, post-Golgi transport screen. inhibition, % at 10 µM. post-Golgi transport phenotypic cell assay. 0.9% of 98,000 active;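 note: yeast cells grown in 1536-well plates; yeast grown about 18 h at 30C before absorbance read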
PostGolgi ctrl: inhibits growth of the yeast control strain; efflux-deficient yeast background strain, growth absorbance A615, 16 h; AID 738; inhibition, % at 10 µM; 5% of 98,000 active
CYP2C9 inhib: inhibitors of human CYP2C9; CYP2C9 Supersomes, luciferin-H conversion, luminescence; 20% of 96,000 active; AID 777; inhibition, % at 5 µM; P11712;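 active = blocking of liver enzyme CYP2C9 beyond about 50% at 5 µM, limit read from the data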
CYP2C19 act: increases human CYP2C19 enzyme activity; P33261; recombinant CYP2C19, luciferin-H EGE luminescence; active compounds read high; 0 = fully inhibited enzyme, 1 = untreated enzyme; activation factor at 5 µM; 96,000 tested, under 10 active; AID 1025;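 active = activation factor of at least 2 at 5 µM in the primary screen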;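 note: 0 = wells with 2.5 mM tranylcypromine and 1 = vehicle-only wells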
Target sequence (P33261 whole entry, looked up): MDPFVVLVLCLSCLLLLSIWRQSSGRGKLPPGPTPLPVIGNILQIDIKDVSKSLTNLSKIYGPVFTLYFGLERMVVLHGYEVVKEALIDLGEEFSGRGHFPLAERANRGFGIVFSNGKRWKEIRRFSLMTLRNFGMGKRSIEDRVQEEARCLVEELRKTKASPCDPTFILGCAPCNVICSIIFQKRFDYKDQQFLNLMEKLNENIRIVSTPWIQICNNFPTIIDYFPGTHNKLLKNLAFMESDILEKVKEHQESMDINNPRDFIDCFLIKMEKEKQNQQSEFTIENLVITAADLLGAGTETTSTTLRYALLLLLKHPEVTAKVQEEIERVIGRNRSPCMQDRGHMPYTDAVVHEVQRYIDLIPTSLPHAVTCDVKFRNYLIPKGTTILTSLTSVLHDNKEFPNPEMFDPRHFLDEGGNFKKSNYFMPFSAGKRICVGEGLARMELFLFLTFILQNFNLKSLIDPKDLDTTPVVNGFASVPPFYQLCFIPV
CYP2C19 inhib: human CYP2C19 inhibition. P33261. CYP2C19 Supersomes, luciferin-H EGE luminescence, 30 min. inhibition, % at 5 µM. 21% of 96,000 active. AID 778;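 active = CYP2C19 inhibition above a set limit at 5 µM in the primary screen, cut at about 50% in these data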;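 note: plate controls were negative control wells for no effect and 2.5 mM tranylcypromine positive control for full effect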
* marks the source's active call; other numbers are inactive results; . = not tested or not shown. Cut-off read from the data, not from the text of the source, unless noted: active = inhibition above about 30%; inactive = the rest.

SMILES	CYP2C9 act	PostGolgi yeast	PostGolgi ctrl	CYP2C9 inhib	CYP2C19 act	CYP2C19 inhib
CN1CCN(c2oc(-c3cccs3)nc2S(=O)(=O)c2ccccc2)CC1	0.7	-2	1	28	0.9	14
CCC(Sc1nc(C)cc(=O)[nH]1)C(=O)Nc1nc(-c2ccccc2)cs1 (stereo unspecified)	0.1	22	-4	88*	0.3	71*
C=CCn1c(SCc2ccccc2C#N)nnc1-c1cc(Br)ccc1O	0.2	-8	52*	78*	0	99*
Cn1c(=O)[nH]c(=O)c2[nH]c(CN3CCN(C(=O)c4ccco4)CC3)nc21	1	8	3	5	1.1	-7
COc1cccc(CNc2ncnc3cc(OC)c(OC)cc23)c1	1.5	0	8	-47	0.9	13
CC(CN(C)Cc1ccccc1)OC(=O)c1ccc2c(c1)OCCO2 (stereo unspecified)	0.7	3	1	30	0.7	30
CC(=O)c1cccc(N(CC(=O)Nc2cccnc2)S(C)(=O)=O)c1	1.2	1	23	-24	0.9	11
Cc1cc(NC(=O)CSc2nnc(-c3ccco3)n2CC2CCCO2)no1 (stereo unspecified)	1.1	23	2	-13	1.1	-10
CCOC(=O)CCNC(=O)c1ccccc1Br	1	3	1	3	0.8	20
C=CCc1cccc2cc(C(=O)NC(C)(C)C)c(=O)oc12	0.4	-15	-10	55*	0.4	65*
O=C1CC(Nc2ccccc2)C(=O)N1CCc1ccccc1 (stereo unspecified)	0.9	-9	5	8	0.2	79*
CCOC(=O)c1sc(NC(=O)c2ccc(S(=O)(=O)N3CCOCC3)cc2)cc1C	1.1	-9	18	-10	1.1	-15
O=c1cc(-c2ccccc2)[nH]n1-c1ccc([N+](=O)[O-])cc1	0.9	1	-1	6	0.8	17
O=C(Cc1ccc(F)cc1)Nc1c2c(nn1-c1cccc(Cl)c1)CS(=O)C2 (stereo unspecified)	0.6	-2	10	38	0	100*
COCCCn1c(SCC(=O)Nc2nnc(C)s2)nnc1-c1ccoc1C	0.2	-10	4	82*	0.9	15
CN1CCn2c1nc(N1CCCCC1)nc2=O	0.9	-5	10	9	1.1	-15
O=C(NC(=S)NCCN1CCOCC1)c1cccc(Cl)c1	0.8	3	16	21	0.6	41
Cn1c(SCC(=O)NCc2ccc3c(c2)OCO3)nnc1-c1cccs1	0.4	6	6	65*	1	0
COc1ccc(Br)cc1S(=O)(=O)N1CCOCC1	1.3	-10	2	-34	0.6	44
FC(F)(F)c1nnc2ccc(NCn3nnc4ccccc43)nn12	0.3	-4	-4	68*	0.6	43
c1ccc(-c2nnc(CSc3nc4ccccc4[nH]3)o2)cc1	0.3	1	19	67*	0.1	90*
Cc1ccc2sc(-c3ccc(NC(=O)c4cc(-n5cnnc5)ccc4Cl)cc3)nc2c1	0.9	1	4	14	0.7	29
O=C1CC(NC23CC4CC(CC(C4)C2)C3)C(=O)N1c1ccc2c(c1)OCO2 (stereo unspecified)	1	-4	23	2	0.9	7
Cc1cc(=O)c2ccccc2[nH]1	1.6	-3	-3	-59	1.1	-14
CC(C)C(NS(=O)(=O)c1ccc2c3c(cccc13)C(=O)N2)C(=O)O (stereo unspecified)	1	.	.	3	1	-1
SMILES	CYP2C9 act	PostGolgi yeast	PostGolgi ctrl	CYP2C9 inhib	CYP2C19 act	CYP2C19 inhib
CC12CCC(C(=O)N3CCc4ccccc43)(CC1=O)C2(C)C (stereo unspecified)	0.4	-10	25	58*	0.6	44
Cn1c(=Nc2ccccc2)sc2ccccc21	0.6	-5	0	41	0.2	81*
CCCNc1nc2c(c(=O)n(C)c(=O)n2C)n1CCc1ccccc1	0.8	0	7	20	0.6	36
COc1cccc(COc2cc3ccccc3nc2C)c1	0.2	9	11	78*	0.6	43
COC(=O)c1ccc(Cn2nnc3ccccc3c2=O)o1	0.9	0	-2	15	0.8	17
COc1ccc(-n2c(SCC(=O)Nc3ccccc3)nc3c(c2=O)SCC3)cc1	0.7	-3	40*	33	0.6	42
CCOc1ccc(OCC)c(NC(=O)C2CCCN(c3nc(C)cc(C)n3)C2)c1 (stereo unspecified)	0.2	-2	26	76*	0.3	73*
CN(CC(=O)NCc1ccco1)S(=O)(=O)c1cccc2cccnc12	1.5	6	5	-50	0.9	13
c1ccc2c(c1)oc1c(Nc3ccc(CN4CCOCC4)cc3)ncnc12	0.8	56*	20	17	0.4	60*
COc1ccc(OC)c(NC(=O)c2cc(-c3ccc(C)cc3O)n[nH]2)c1	2.9*	-7	2	-192	0.9	10
CCOC(=O)c1sc2nc(CC(=O)OC)nc(NCCN3CCOCC3)c2c1C	0.5	1	0	51*	0.5	54*
COc1ccc(OC)c(S(=O)(=O)NC(C)(C)C)c1	0.8	4	-6	20	0.5	52*
COCCNC(=O)CN(c1cc(C(F)(F)F)ccc1Cl)S(C)(=O)=O	1.2	0	7	-18	0.4	58*
CCOC(=O)CCNC(=O)Nc1ccc2nc(C)n(Cc3ccccc3Cl)c(=O)c2c1	0.1	5	8	94*	0.4	55*
COc1c(S(=O)(=O)NCCN2CCOCC2)ccc(Cl)c1Cl	1.8	2	3	-83	0.2	80*
COC(=O)c1ccc(C)c(NS(=O)(=O)c2ccc(C)c([N+](=O)[O-])c2)c1	0.2	-8	12	80*	0.1	90*
Cc1nc2ccccc2cc1OCc1ccccc1	0.4	7	12	65*	0.7	26
CC(C)CCNC(=O)c1cccc(Cl)c1	0.7	2	6	28	0.4	58*
c1ccc(N(c2ccccc2)c2nc(N3CCCC3)nc(-n3ccnc3)n2)cc1	0.9	2	32*	6	1	-1
O=C(OCCOCCN=C1NS(=O)(=O)c2ccccc21)C1CC(=O)N(c2ccccc2)C1 (stereo unspecified)	0.7	-1	3	26	0.9	10
Cc1cc(Cl)ccc1OC(C)C(=O)Nc1ccc(S(=O)(=O)Nc2cnc3ccccc3n2)cc1 (stereo unspecified)	0.1	27	35*	88*	1	-4
COC(=O)c1sccc1-n1cccc1C(=O)NCc1ccccc1	1	9	1	4	0.5	47
CCOC(=O)CSc1nc(N)c2c3c(sc2n1)CCCC3	0.4	-8	12	62*	0.6	41
COC(=O)c1c(C)c2c(C)cc3ccccn3c-2c1C(=O)OC	1	-2	0	-1	0.6	39
CCOC(=O)N1CCC(N2C(=O)c3ccc(C(=O)NCc4ccc(F)cc4)cc3C2=O)CC1	0.4	4	4	58*	0.7	29
